# In all, about 5,500 compounds went through this assay and about 2,000 (36%) were called active. About 18% were inconclusive and are not listed. The list shows a part of the results. Unmarked numbers belong to inactive results. Cut-off read from the data, not from the text of the source: active = normalized growth mostly below about 0.91 (no sharp cut-off); inconclusive = no clear call, values can overlap the other calls; inactive = mostly above about 0.92.
# Experiment: chemical genetic growth profiling, strain panel (AID 1159580);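 note: tested at 20 µM; growth read once vehicle control cultures reached saturation at 30 °C; 1 = growth at the plate median or of vehicle wells; lower values mean less growth of the strain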
# Conditions: growth OD
compound,measurement,setting,value
Cc1cc2c3c(c1)c(O)cc(=O)n3CCC2,normalized growth,"S. cerevisiae deletion strains, locus YAL013W, strain DEP1, stronger effect = lower value",0.967
same,normalized growth,"S. cerevisiae deletion strains, locus YBR229C, strain ROT2, stronger effect = lower value",0.989
same,normalized growth,"S. cerevisiae deletion strains, locus YDL101C, strain DUN1, stronger effect = lower value",0.981
same,normalized growth,"S. cerevisiae deletion strains, locus YDL134C, strain PPH21, stronger effect = lower value",0.968
same,normalized growth,"S. cerevisiae deletion strains, locus YDR150W, strain NUM1, stronger effect = lower value",1
same,normalized growth,"S. cerevisiae deletion strains, locus YEL061C, strain CIN8, stronger effect = lower value",1.01
same,normalized growth,"S. cerevisiae deletion strains, locus YGR078C, strain PAC10, stronger effect = lower value",0.991
same,normalized growth,"S. cerevisiae deletion strains, locus YGR229C, strain SMI1, stronger effect = lower value",0.974
same,normalized growth,"S. cerevisiae deletion strains, locus YHR030C, strain SLT2, stronger effect = lower value",0.518 (active)
same,normalized growth,"S. cerevisiae deletion strains, locus YHR087W, strain rtc3, stronger effect = lower value",0.991
same,normalized growth,"S. cerevisiae deletion strains, locus YJL187C, strain SWE1, stronger effect = lower value",0.984
same,normalized growth,"S. cerevisiae deletion strains, locus YJR043C, strain POL32, stronger effect = lower value",0.984
same,normalized growth,"S. cerevisiae deletion strains, locus YJR075W, strain HOC1, stronger effect = lower value",1
same,normalized growth,"S. cerevisiae deletion strains, locus YKL190W, strain CNB1, stronger effect = lower value",0.988
same,normalized growth,"S. cerevisiae deletion strains, locus YLR039C, strain RIC1, stronger effect = lower value",0.544 (active)
same,normalized growth,"S. cerevisiae deletion strains, locus YLR058C, strain SHM2 (second series), stronger effect = lower value",0.995
same,normalized growth,"S. cerevisiae deletion strains, locus YLR085C, strain ARP6, stronger effect = lower value",0.968
same,normalized growth,"S. cerevisiae deletion strains, locus YLR262C, strain YPT6, stronger effect = lower value",0.549 (active)
same,normalized growth,"S. cerevisiae deletion strains, locus YML094W, strain GIM5, stronger effect = lower value",1.02
same,normalized growth,"S. cerevisiae deletion strains, locus YMR219W, strain ESC1, stronger effect = lower value",0.969
same,normalized growth,"S. cerevisiae deletion strains, locus YMR263W, strain SAP30, stronger effect = lower value",0.968
same,normalized growth,"S. cerevisiae deletion strains, locus YNL128W, strain TEP1, stronger effect = lower value",0.989
same,normalized growth,"S. cerevisiae deletion strains, locus YNL153C, strain GIM3, stronger effect = lower value",0.971
same,normalized growth,"S. cerevisiae deletion strains, locus YNL298W, strain CLA4 (second series), stronger effect = lower value",1.01
same,normalized growth,"S. cerevisiae deletion strains, locus YNL322C, strain KRE1, stronger effect = lower value",0.993
same,normalized growth,"S. cerevisiae deletion strains, locus YNR030W, strain Alg12, stronger effect = lower value",0.989
same,normalized growth,"S. cerevisiae deletion strains, locus YOL006C, strain TOP1, stronger effect = lower value",1.03
same,normalized growth,"S. cerevisiae deletion strains, locus YPL055C, strain LGE1, stronger effect = lower value",0.88
same,normalized growth,"S. cerevisiae deletion strains, locus YPL241C, strain CIN2, stronger effect = lower value",0.96
same,normalized growth,"S. cerevisiae deletion strains, locus YPR135W, strain CTF4, stronger effect = lower value",0.918
same,normalized growth,"S. cerevisiae strains, strain wild type, stronger effect = lower value",0.967

# — PubChem BioAssay AID1159580 (chemical genetic matrix, 2015)
